Measurements as given in PubChem BioAssay (Tox21).
Results filed as inconclusive are left out. Active and inactive are the calls of the source. Unless noted, calls come from the whole dose curve; as a rule, active = well fitted curve in the direction sought with a large enough effect in the repeat runs; inconclusive = weak or mixed curves; inactive = no such curve, though single readings can be large; an effect the other way counts as inactive or inconclusive.

How the values were obtained:
[1] = target: Aryl hydrocarbon receptor (Homo sapiens) (UniProt P35869); test: qHTS assay to identify small molecule that activate the aryl hydrocarbon receptor (AhR) signaling pathway (AID 743085); note: nearly all actives have a fitted effect of over 15% in size; note: potency is the fitted concentration of half-maximal effect;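 for activation: HG2L7.5c1 human HepG2 liver cells with stably integrated DRE-driven firefly reporter; series mostly up to about 70 µM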
Method in brief: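 Measured in HG2L7.5c1 cells: CellTiter-Fluor signal (30 min incubation, 37C) for viability, then luciferase luminescence (30 min, room temperature). Compound contact time was 24 h at 37C, following a 5 h pre-incubation.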

[2] = qHTS assay to identify small molecule that activate the aryl hydrocarbon receptor (AhR) signaling pathway - cell viability counter screen (AID 743086);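 note: HepG2 liver cells carrying the AhR DRE luciferase reporter; series mostly up to about 70 µM; nearly all actives have a fitted effect of over 45% in size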
Method in brief: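 HepG2-AhR-luc (HG2L7.5c1) cells, 4000/well, were preincubated 5 h at 37C, exposed to compound in qHTS format for 24 hr at 37C, then given CellTiter-Fluor for 30 min; viability was read as fluorescence in the reporter wells.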

[3] = target: Peroxisome proliferator-activated receptor gamma (Homo sapiens) (UniProt P37231); test: qHTS assay to identify small molecule agonists of the peroxisome proliferator-activated receptor gamma (PPARg) signaling pathway (AID 743094; active = well fitted activation curve with a large enough effect in the signal ratio in the repeat runs, not every such curve was filed as active; the % refers to the signal ratio)
Method in brief: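 Cell-based bla reporter, HEK293H background, PPARg-driven UAS. Pre-incubation 5 h, 37C, 5% CO2. Compound 17 h, 37C. Substrate 1 h RT; fluorescence.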

[4] = target: Peroxisome proliferator-activated receptor gamma (Homo sapiens) (UniProt P37231); test: qHTS assay to identify small molecule antagonists of the peroxisome proliferator-activated receptor gamma (PPARg) signaling pathway (AID 743191; calls by dose curve; note: series mostly up to about 63 µM; nearly all actives have a fitted effect of over 30% in size)
Method in brief: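 GeneBLAzer PPARg UAS-bla HEK293H cells carrying a UAS-driven beta-lactamase reporter were plated at 3000 cells/well, preincubated 5 h at 37C, then given compound for 17 h at 37C; LiveBLAzer B/G FRET substrate was read after 1 h at room temperature.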

[5] = qHTS assay to identify small molecule antagonists of the peroxisome proliferator-activated receptor gamma (PPARg) signaling pathway - cell viability counter screen (AID 743194); conditions: Potency: co-treated with 50 nM rosiglitazone; note: nearly all actives have a fitted effect of over 55% in size
Method in brief: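 PPARg-UAS-bla HEK293H cells were plated, rested 5 h at 37 C, then treated with compounds plus rosiglitazone (50 nM final) for 17 h at 37 C; viability was then read by CellTiter-Glo luminescence after 30 min at room temperature.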

[6] = qHTS assay for small molecule agonists of the antioxidant response element (ARE) signaling pathway (AID 743202; active = well fitted activation curve with a large enough effect in the signal ratio in the repeat runs, not every such curve was filed as active; the % refers to the signal ratio; note: potency is the fitted concentration of half-maximal effect)
Method in brief: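 Steps: seed ARE-bla HepG2 cells (2,000/well); incubate 5 h at 37 C; add compounds by pin tool; incubate 16 h at 37 C; add FRET substrate; read fluorescence after 2 h at RT.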

[7] = qHTS assay for small molecule agonists of the antioxidant response element (ARE) signaling pathway - cell viability counter screen (AID 743203; calls by dose curve; note: nearly all actives have a fitted effect of over 55% in size)
Method in brief: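 Measured in the same wells as the beta-lactamase ARE reporter, this read-out is CellTiter-Glo luminescence from HepG2 ARE-bla cells given compounds for 16 hrs.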

[8] = qHTS assay for small molecule activators of the heat shock response signaling pathway - cell viability counter screen (AID 743209); note: nearly all actives have a fitted effect of over 50% in size
Method in brief: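 Same-well multiplex: after 2.5 h room-temperature incubation with LiveBLAzer B/G substrate and fluorescence reading, CellTiter-Glo reagent was added to HSE-bla HeLa cells that had received compound for 5 h at 37 C; luminescence read after 30 min.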

[9] = qHTS assay for small molecule activators of the heat shock response signaling pathway (AID 743210; active = well fitted activation curve with a large enough effect in the signal ratio in the repeat runs, with a control signal flat, not every such curve was filed as active; the % refers to the signal ratio;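 note: HeLa cells with beta-lactamase reporter driven by heat shock elements; series mostly up to about 63 µM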)
Method in brief: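 Activation of heat shock element-controlled beta-lactamase expression is measured in HeLa cells by LiveBLAzer FRET fluorescence, with compound exposure lasting 5 h at 37 C and substrate loading 2.5 h at room temperature.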

[10] = qHTS assay to identify small molecule agonists of the peroxisome proliferator-activated receptor delta (PPARd) signaling pathway - cell viability counter screen (AID 743211); note: nearly all actives have a fitted effect of over 55% in size
Method in brief: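 Following 5 h plating at 37 C and 5% CO2, PPARd UAS-bla HEK293H cells took up test compounds for 17 h. Viability was quantified by luminescence 30 min after CellTiter-Glo addition at room temperature.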

[11] = target: Peroxisome proliferator-activated receptor delta (Homo sapiens) (UniProt Q03181); test: qHTS assay to identify small molecule agonists of the peroxisome proliferator-activated receptor delta (PPARd) signaling pathway (AID 743212; calls by dose curve)
Method in brief: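 Cells expressing a UAS-driven beta-lactamase reporter (PPARd-bla HEK293H) were given test compounds after a 5 h settle and kept at 37 C. Reporter activity was then measured as FRET fluorescence using LiveBLAzer B/G substrate.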

[12] = qHTS assay to identify small molecule antagonists of the peroxisome proliferator-activated receptor delta (PPARd) signaling pathway - cell viability counter screen (AID 743213); note: nearly all actives have a fitted effect of over 50% in size
Method in brief: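 PPARd-bla HEK293H cells (3000/well) got compound plus 300 nM L165041 agonist for 17 h at 37 C. Viability in the same wells came from CellTiter-Glo luminescence after 30 min at room temperature.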

[13] = target: Peroxisome proliferator-activated receptor delta (Homo sapiens) (UniProt Q03181); test: qHTS assay to identify small molecule antagonists of the peroxisome proliferator-activated receptor delta (PPARd) signaling pathway (AID 743215; active = well fitted inhibition curve with a large enough effect in the signal ratio in the repeat runs, not every such curve was filed as active; the % refers to the signal ratio;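 note: cells stimulated with agonist L165041 at 300 nM final during compound exposure; series mostly up to about 62 µM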)
Method in brief: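 Fluorescence from cleaved LiveBLAzer B/G FRET substrate (2 h, room temperature) reports PPARd-driven beta-lactamase in HEK293H UAS-bla cells. Cells had been treated 17 h at 37 C with compound plus 300 nM final L165041.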

[14] = target: Bile acid receptor (Homo sapiens) (UniProt Q96RI1); test: qHTS assay to identify small molecule antagonists of the farnesoid-X-receptor (FXR) signaling pathway (AID 743217; active = well fitted inhibition curve with a large enough effect in the signal ratio in the repeat runs, not every such curve was filed as active; the % refers to the signal ratio)
Method in brief: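 FRET fluorescence after 2 h room-temperature LiveBLAzer loading gives the readout. Prior step: FXR-bla HEK 293T cells, seeded and incubated 5 h, received test compounds plus 50 uM final CDCA for 16 h at 37 °C.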

[15] = qHTS assay to identify small molecule agonists of the farnesoid-X-receptor (FXR) signaling pathway - cell viability counter screen (AID 743218); note: nearly all actives have a fitted effect of over 45% in size
Method in brief: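 Readout: CellTiter-Glo luminescence, 30 min RT, multiplexed after the FXR-bla FRET reading. HEK 293T FXR-UAS-bla cells received compound 5 h post-plating and were incubated 16 h at 37 C.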

[16] = target: Bile acid receptor (Homo sapiens) (UniProt Q96RI1); test: qHTS assay to identify small molecule agonists of the farnesoid-X-receptor (FXR) signaling pathway (AID 743220; active = well fitted activation curve with a large enough effect in the signal ratio in the repeat runs, not every such curve was filed as active; the % refers to the signal ratio)
Method in brief: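 FXR-UAS-bla HEK 293T cells carrying a UAS-driven beta-lactamase reporter were plated for 5 h at 37C/5% CO2, then exposed to DMSO-dissolved Tox21 10K compounds for 16 h at 37C. A LiveBLAzer B/G FRET substrate was loaded for 2 h at room temperature before fluorescence reading.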

[17] = qHTS assay to identify small molecule antagonists of the farnesoid-X-receptor (FXR) signaling pathway - cell viability counter screen (AID 743221; active = well fitted cell-killing curve with a large enough effect in the repeat runs, not every such curve was filed as active; note: nearly all actives have a fitted effect of over 50% in size)
Method in brief: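 Compound effects on cell number were measured as CellTiter-Glo luminescence in HEK 293T cells expressing FXR-UAS-bla, after 16 h at 37 C with 50 uM CDCA (final).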

[18] = target: Vitamin D3 receptor (Homo sapiens) (UniProt P11473); test: qHTS assay to identify small molecule agonists of the vitamin D receptor (VDR) signaling pathway (AID 743222; calls by dose curve)
Method in brief: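 Following 4 h attachment at 37C, VDR-bla cells (2,000 per well) received DMSO-dissolved compounds or controls. After 16 h incubation, LiveBLAzer B/G FRET substrate was added and fluorescence read 2 h later at room temperature.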

[19] = target: Vitamin D3 receptor (Homo sapiens) (UniProt P11473); test: qHTS assay to identify small molecule antagonists of the vitamin D receptor (VDR) signaling pathway (AID 743223; active = well fitted inhibition curve with a large enough effect in the signal ratio in the repeat runs, not every such curve was filed as active; the % refers to the signal ratio)
Method in brief: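 Beta-lactamase activity in VDR-bla cells is measured by FRET substrate fluorescence (2 h, room temperature) after cells spend 16 h at 37C with test compound and 3 nM final 1alpha,25-dihydroxyvitamin D3.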

[20] = qHTS assay to identify small molecule agonists of the vitamin D receptor (VDR) signaling pathway - cell viability counter screen (AID 743224); note: series mostly up to about 63 µM; nearly all actives have a fitted effect of over 50% in size
Method in brief: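 In parallel with the bla FRET readout, cytotoxicity toward VDR-bla cells after 16 h compound exposure was assessed by CellTiter-Glo, with luminescence recorded after a 30 min room-temperature incubation.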

Measured: Potency

Bile acid receptor (Homo sapiens), sequence (Q96RI1 whole entry, looked up): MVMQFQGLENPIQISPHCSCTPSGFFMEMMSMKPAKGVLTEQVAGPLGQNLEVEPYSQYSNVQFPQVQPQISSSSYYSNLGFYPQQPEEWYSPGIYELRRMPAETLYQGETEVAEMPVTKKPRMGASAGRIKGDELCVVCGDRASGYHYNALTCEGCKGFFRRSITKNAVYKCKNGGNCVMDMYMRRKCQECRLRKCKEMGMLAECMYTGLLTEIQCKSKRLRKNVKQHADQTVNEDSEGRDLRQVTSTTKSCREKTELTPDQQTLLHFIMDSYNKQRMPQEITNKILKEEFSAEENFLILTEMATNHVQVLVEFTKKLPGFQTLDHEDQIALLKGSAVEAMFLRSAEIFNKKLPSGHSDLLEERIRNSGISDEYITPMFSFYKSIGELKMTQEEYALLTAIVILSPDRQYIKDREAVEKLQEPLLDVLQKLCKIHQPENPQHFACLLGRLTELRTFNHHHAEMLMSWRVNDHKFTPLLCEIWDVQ
Peroxisome proliferator-activated receptor delta (Homo sapiens), sequence (Q03181 whole entry, looked up): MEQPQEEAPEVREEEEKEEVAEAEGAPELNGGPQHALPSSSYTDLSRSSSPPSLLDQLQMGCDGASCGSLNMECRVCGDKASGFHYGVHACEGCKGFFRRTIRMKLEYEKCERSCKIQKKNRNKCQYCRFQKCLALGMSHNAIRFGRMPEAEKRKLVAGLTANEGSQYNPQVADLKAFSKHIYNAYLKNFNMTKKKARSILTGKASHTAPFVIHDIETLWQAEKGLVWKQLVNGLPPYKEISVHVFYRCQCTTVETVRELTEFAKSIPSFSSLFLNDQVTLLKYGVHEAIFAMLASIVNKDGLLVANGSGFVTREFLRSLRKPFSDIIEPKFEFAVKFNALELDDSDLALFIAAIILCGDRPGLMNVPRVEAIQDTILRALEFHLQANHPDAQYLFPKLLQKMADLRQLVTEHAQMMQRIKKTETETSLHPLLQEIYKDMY
Vitamin D3 receptor (Homo sapiens), sequence (P11473 whole entry, looked up): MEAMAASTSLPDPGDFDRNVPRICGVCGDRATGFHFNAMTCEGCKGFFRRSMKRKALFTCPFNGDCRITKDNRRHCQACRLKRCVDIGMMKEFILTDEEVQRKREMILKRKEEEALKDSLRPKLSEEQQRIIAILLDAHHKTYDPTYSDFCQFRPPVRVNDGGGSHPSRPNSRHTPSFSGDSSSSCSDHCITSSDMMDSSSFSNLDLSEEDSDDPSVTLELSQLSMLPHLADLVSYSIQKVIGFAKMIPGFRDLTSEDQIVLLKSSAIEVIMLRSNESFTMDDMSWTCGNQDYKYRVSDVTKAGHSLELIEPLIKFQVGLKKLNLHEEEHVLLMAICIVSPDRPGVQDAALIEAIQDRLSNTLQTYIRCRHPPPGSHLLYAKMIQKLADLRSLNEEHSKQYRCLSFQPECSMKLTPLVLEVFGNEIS
Peroxisome proliferator-activated receptor gamma (Homo sapiens), sequence (P37231 whole entry, looked up): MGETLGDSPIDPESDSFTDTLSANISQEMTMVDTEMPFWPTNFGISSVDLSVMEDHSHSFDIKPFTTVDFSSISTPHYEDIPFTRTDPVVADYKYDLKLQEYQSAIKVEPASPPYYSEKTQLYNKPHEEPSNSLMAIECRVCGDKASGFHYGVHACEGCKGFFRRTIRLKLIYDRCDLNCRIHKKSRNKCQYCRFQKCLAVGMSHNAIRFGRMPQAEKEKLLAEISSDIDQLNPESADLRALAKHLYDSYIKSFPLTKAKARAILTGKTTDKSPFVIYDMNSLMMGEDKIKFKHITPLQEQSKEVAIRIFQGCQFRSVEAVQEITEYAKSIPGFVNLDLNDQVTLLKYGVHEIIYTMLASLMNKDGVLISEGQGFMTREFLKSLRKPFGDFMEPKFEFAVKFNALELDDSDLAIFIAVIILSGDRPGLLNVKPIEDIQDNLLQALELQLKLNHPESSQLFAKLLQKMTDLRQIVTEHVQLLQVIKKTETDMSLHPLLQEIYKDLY
Aryl hydrocarbon receptor (Homo sapiens), sequence (P35869 whole entry, looked up): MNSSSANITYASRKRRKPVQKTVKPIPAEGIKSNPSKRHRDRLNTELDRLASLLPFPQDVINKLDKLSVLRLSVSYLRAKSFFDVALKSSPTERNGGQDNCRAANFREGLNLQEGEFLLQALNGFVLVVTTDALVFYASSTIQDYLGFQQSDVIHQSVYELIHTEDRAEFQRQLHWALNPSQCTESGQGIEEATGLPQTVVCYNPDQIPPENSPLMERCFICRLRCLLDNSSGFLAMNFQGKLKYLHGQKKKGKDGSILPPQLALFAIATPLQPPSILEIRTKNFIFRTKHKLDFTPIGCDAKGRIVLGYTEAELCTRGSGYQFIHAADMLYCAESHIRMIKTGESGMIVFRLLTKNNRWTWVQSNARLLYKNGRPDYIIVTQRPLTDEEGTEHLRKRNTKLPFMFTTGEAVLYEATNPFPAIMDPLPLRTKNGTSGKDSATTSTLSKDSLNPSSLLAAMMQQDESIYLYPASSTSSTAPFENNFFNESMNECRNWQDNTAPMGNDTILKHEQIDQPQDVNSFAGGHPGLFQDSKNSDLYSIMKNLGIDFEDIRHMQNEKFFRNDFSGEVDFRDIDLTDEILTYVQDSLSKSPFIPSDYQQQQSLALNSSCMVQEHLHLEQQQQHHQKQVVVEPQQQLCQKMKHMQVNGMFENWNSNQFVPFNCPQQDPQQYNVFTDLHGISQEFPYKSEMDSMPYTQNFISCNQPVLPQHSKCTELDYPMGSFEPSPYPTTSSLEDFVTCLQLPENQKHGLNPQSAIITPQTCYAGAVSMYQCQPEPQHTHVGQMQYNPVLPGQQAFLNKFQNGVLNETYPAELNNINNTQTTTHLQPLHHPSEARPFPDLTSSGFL

CON(C)C(=O)Nc1ccc(Cl)cc1
active: [1] 27.3 µM
inactive: [2] | [3] | [4] | [5] | [6] | [7] | [8] | [9] | [10] | [11] | [12] | [13] | [14] | [15] | [16] | [17] | [18] | [19] | [20]

CCC[N+](CCC)(CCC)CCC
inactive: [1] | [2] | [3] | [4] | [5] | [6] | [7] | [8] | [10] | [12] | [13] | [15] | [17] | [20]

CCCC(C)(COC(N)=O)COC(=O)NC(C)C (configuration not stated)
inactive: [1] | [2] | [3] | [4] | [5] | [6] | [7] | [8] | [9] | [10] | [12] | [15] | [17] | [18] | [19] | [20]

Clc1ccc2ccccc2c1
inactive: [1] | [2] | [3] | [4] | [5] | [6] | [7] | [8] | [9] | [10] | [11] | [14] | [15] | [16] | [17] | [20]

CCCC[N+]1(C)[C@@H]2CC(OC(=O)[C@H](CO)c3ccccc3)C[C@H]1[C@@H]1O[C@@H]12 (some centres not stated)
inactive: [1] | [2] | [3] | [4] | [5] | [6] | [7] | [8] | [9] | [10] | [11] | [12] | [13] | [14] | [15] | [16] | [17] | [20]

CCC1(C2=NCCN2)Cc2ccccc2O1 (configuration not stated)
inactive: [1] | [2] | [3] | [4] | [5] | [6] | [7] | [8] | [9] | [10] | [12] | [15] | [17] | [19]

N#CC(C#N)=C(C#N)C#N
active: [6] 7.17 µM
inactive: [1] | [2] | [3] | [4] | [5] | [7] | [8] | [9] | [10] | [11] | [13] | [15] | [17] | [18] | [19] | [20]

C[N+]1(CCC(C(N)=O)(c2ccccc2)c2ccccc2)CCCCC1
inactive: [1] | [2] | [3] | [4] | [5] | [6] | [7] | [8] | [9] | [10] | [11] | [13] | [14] | [15] | [16] | [17]

O=C(N[C@H]1CN2CCC1CC2)c1ccc2c(c1)OCCO2
inactive: [1] | [2] | [3] | [4] | [5] | [6] | [7] | [8] | [9] | [10] | [11] | [12] | [15] | [17] | [19]

C1CCNCC1
inactive: [1] | [2] | [3] | [4] | [5] | [6] | [7] | [8] | [9] | [10] | [11] | [12] | [15] | [17] | [18] | [19] | [20]

O=C(NCNC(=O)NC1C(=O)NC(=O)N1CO)NC1C(=O)NC(=O)N1CO (configuration not stated)
inactive: [1] | [2] | [3] | [4] | [5] | [6] | [7] | [8] | [9] | [10] | [12] | [14] | [15] | [16] | [17] | [20]

CN[C@@H](C)[C@H](O)c1ccccc1
inactive: [1] | [2] | [3] | [4] | [5] | [6] | [7] | [8] | [9] | [11] | [12] | [14] | [16] | [17] | [18] | [19] | [20]

O=S(=O)(c1ccccc1)c1ccccc1
inactive: [1] | [2] | [3] | [4] | [5] | [6] | [7] | [8] | [9] | [10] | [11] | [14] | [15] | [17] | [18] | [20]

CCCC[P+](CC)(CCCC)CCCC (tested in a mixture with another compound)
inactive: [1] | [2] | [3] | [4] | [5] | [6] | [7] | [8] | [9] | [10] | [12] | [15] | [17] | [18] | [19] | [20]

CCN(C(C)=O)c1cccc(-c2ccnc3c(C#N)cnn23)c1
inactive: [1] | [2] | [3] | [4] | [5] | [6] | [7] | [8] | [9] | [10] | [12] | [15] | [16] | [17] | [18] | [19] | [20]

CCC(C)(C)O
inactive: [1] | [2] | [3] | [4] | [5] | [6] | [7] | [8] | [9] | [10] | [11] | [12] | [13] | [15] | [17] | [18] | [19]

Oc1cccc(Cl)c1
inactive: [1] | [2] | [3] | [4] | [5] | [6] | [7] | [8] | [10] | [14] | [15] | [16] | [17] | [18] | [19]
